# Results reported in PubChem BioAssay (Tox21).
# Records with an inconclusive call do not appear. A call without a number means that no potency is given here. Calls of active or inactive are those of the source. The call rests on the fitted dose curve; in most records, active means well fitted cell-killing curve with a large enough effect in the repeat runs; inconclusive means weak or mixed curves, or effect the other way; inactive means flat fitted curve, though single readings scatter.
# Assay: qHTS assay to identify small molecule antagonists of the androgen receptor (AR) signaling pathway using the MDA cell line in the presence of 0.5 nM R1881 - cell viability counter screen (AID 1259242); further: nearly all actives have a fitted effect of over 45% in size
# Details: MDA-kb2 viability, CellTiter-Fluor protease fluorescence, 16 h; series mostly up to 92.4 µM
# In short: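 MDA-kb2 cells (human breast carcinoma, stably carrying MMTV-luciferase reporter) were exposed to compounds with 0.5 nM R1881 (final) for 16 hr at 37C, 0% CO2; viability then read as live-cell protease fluorescence (CellTiter-Fluor, 30 min) in the same wells.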
# Potency means the concentration at half of the fitted maximal effect.
row,Structure (SMILES),Potency
1,O=C=Nc1cccc(C(F)(F)F)c1,inactive
2,CCCCCCCC/C=C\CCCCCCCCCCCC(=O)O,inactive
3,CC(=O)OCC(=O)NCCCOc1cccc(CN2CCCCC2)c1,inactive
4,O=C1Cc2cc(Cl)ccc2N1,inactive
5,C/C=C(/C(=C/C)c1ccc(O)cc1)c1ccc(O)cc1,inactive
6,Cc1cc(O)c(C)c(C)c1O,inactive
7,C/C=C/C=C/C=O,inactive
8,CN(C)CCN1C(=O)c2ccccc2N(C)c2ccccc21,inactive
9,CCCCCCC(C)(C)C(=O)O,inactive
10,C=C1C[C@@]23CC[C@H]4[C@@](C)(CCC[C@@]4(C)C(=O)O[C@@H]4O[C@H](CO)[C@@H](O)[C@H](O)[C@H]4O)[C@@H]2CC[C@]1(O[C@@H]1O[C@H](CO)[C@@H](O)[C@H](O[C@@H]2O[C@H](CO)[C@@H](O)[C@H](O)[C@H]2O)[C@H]1O[C@@H]1O[C@H](CO)[C@@H](O)[C@H](O)[C@H]1O)C3,inactive
11,NC1[C@H]2CN(c3nc4c(cc3F)c(=O)c(C(=O)O)cn4-c3ccc(F)cc3F)C[C@@H]12 (stereo not given in full),inactive
12,COC(=O)C1=C(C)NC(C)=C(C(=O)O[C@@H]2CCCN(Cc3ccccc3)C2)[C@@H]1c1cccc([N+](=O)[O-])c1,inactive
13,O=C(/C=C/c1ccccc1)OCCc1ccccc1,inactive
14,C[C@@H]1CC(=O)NN=C1c1ccc(NN=C(C#N)C#N)cc1,11.9 µM (active)
15,C[C@@H](O)[C@H]1C(=O)N2C(C(=O)O)=C([C@H]3CCCO3)S[C@H]12,inactive
16,O=C(Cn1ccnc1[N+](=O)[O-])NCCO,inactive
17,O=C(/C=C/c1ccc(O)c(O)c1)O[C@@H]1C[C@@](OC(=O)/C=C/c2ccc(O)c(O)c2)(C(=O)O)C[C@@H](O)[C@@H]1O,inactive
18,O=C1c2ccccc2C(=O)C1c1ccc(Br)cc1,inactive
19,Clc1ccc(Nc2nnc(Cc3ccncc3)c3ccccc23)cc1,inactive
20,OC(CCN1CCCC1)(c1ccccc1)C1CCCCC1 (stereo not given),inactive

row,Structure (SMILES),Potency
1,CCn1cc(C(=O)O)c(=O)c2cc(F)c(N3CCNCC3)cc21,inactive
2,C=C(C)[C@@H]1CCC2=CCC[C@@H](C)[C@]2(C)C1,inactive
3,C1COC1,inactive
4,CC/C=C1/OC(=O)c2ccccc21,inactive
5,CCOc1ccccc1O[C@H](c1ccccc1)[C@H]1CNCCO1,inactive
6,Cc1cc(C)cc(N)c1,inactive
7,CCN(CC)CCNC(=O)COc1ccc(OC)cc1,inactive
8,CS(=O)(=O)c1ccc(-c2cn3ccccc3n2)cc1,inactive
9,NC(=O)c1ccncc1,inactive
10,Cc1cscn1,inactive
11,CC1=Nc2ccc3ccccc3c2C1(C)C,inactive
12,CCOc1cccc(-n2cc(C(=O)N3CCN(c4cc(C(=O)O)c5ccccc5c4)CC3)nc2-c2ccc(C)cc2)c1,inactive
13,O=C1Cc2ccccc2N1c1c(Cl)cccc1Cl,inactive
14,CCC(=O)OC,inactive
15,C=CCc1ccccc1OCC(O)CNC(C)C (stereo not given),inactive
16,OC1(c2ccccc2)CCNCC1,inactive
17,COC(=O)[C@H]1[C@H]2C[C@@H]3c4[nH]c5cc(OC)ccc5c4CCN3C[C@H]2C[C@@H](OC(=O)/C=C/c2ccc(O)c(OC)c2)[C@@H]1OC,inactive
18,O=C(OC(=O)c1ccccc1)c1ccccc1,inactive
19,CCOC(=O)[C@H](CCc1ccccc1)N[C@@H](C)C(=O)N(CC(=O)O)C1Cc2ccccc2C1,inactive
20,C[C@H]1c2cccc(O)c2C(O)=C2C(=O)[C@]3(O)C(O)=C(C(N)=O)C(=O)[C@@H](N(C)C)[C@@H]3[C@@H](O)[C@@H]21,inactive
